Efflux pump mplx: blocks antifungal efflux pumps in multiplex yeast assay | S. cerevisiae Candida pump triplex, Nile Red efflux | inhibition, % at 10 µM | 330,000 tested, 0.44% active | AID 485275;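 active means plate passing quality check with inhibition over a set limit, or well fluorescence over plate mean plus 4 SD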;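 further: Nile Red retained in pooled yeast measured as flow cytometry median fluorescence; 0% = buffer negative control and 100% = Enniatin B positive control; higher means more Nile Red kept so more efflux inhibition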
NCOA3 inh: human NCOA3 inhibition; Q9Y6Q9; HEK293 GAL4-SRC3 luciferase reporter, luminescence; inhibition, % at 3.6 µM; 360,000 tested, 0.17% active;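 active means inhibition above a per-campaign cutoff, the mean of all compounds plus 3 SD, cut at about 60% in these data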;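 further: 0% = DMSO-treated cells and 100% = gossypol-treated cells at 36 µM; higher means less SRC3-driven luciferase light from the GAL4 reporter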
Target sequence (Q9Y6Q9 whole entry, looked up, the tested form may be a part): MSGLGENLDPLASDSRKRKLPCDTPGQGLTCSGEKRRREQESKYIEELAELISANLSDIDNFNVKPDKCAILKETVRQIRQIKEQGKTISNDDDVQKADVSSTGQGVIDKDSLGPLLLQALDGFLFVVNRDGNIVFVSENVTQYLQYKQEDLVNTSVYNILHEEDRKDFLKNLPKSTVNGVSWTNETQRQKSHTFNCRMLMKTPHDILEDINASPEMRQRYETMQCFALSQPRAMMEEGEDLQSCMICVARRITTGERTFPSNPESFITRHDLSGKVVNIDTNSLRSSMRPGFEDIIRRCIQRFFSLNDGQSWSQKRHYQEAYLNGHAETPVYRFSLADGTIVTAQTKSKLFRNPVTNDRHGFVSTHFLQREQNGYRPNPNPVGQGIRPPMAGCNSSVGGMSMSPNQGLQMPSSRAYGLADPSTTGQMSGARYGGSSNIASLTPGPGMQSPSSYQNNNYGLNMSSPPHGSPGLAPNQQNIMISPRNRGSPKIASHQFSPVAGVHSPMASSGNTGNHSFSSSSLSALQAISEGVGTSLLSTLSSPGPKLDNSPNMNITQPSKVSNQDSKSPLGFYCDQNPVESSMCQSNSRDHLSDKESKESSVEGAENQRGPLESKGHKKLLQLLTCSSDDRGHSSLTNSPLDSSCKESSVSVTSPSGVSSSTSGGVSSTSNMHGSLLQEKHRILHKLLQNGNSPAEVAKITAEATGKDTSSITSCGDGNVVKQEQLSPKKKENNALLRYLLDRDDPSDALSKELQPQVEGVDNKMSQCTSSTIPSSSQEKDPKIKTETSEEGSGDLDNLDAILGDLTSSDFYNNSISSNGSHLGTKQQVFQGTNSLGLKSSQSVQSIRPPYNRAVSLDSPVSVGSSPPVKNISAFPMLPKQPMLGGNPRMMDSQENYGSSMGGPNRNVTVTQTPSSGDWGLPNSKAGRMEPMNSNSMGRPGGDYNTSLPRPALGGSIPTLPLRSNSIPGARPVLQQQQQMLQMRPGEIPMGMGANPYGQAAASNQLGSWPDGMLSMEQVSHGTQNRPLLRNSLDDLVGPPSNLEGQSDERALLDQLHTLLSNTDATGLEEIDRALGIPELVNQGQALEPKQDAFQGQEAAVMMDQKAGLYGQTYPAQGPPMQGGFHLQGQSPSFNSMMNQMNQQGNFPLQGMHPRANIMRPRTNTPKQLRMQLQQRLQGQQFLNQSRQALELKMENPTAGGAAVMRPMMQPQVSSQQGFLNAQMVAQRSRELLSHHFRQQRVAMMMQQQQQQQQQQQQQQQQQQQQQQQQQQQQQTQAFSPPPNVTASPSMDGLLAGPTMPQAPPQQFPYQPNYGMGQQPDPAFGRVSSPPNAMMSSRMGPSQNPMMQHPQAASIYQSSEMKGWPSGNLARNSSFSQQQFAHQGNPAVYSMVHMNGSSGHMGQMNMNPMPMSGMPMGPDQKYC
SRC1 inh: inhibits human SRC1 coactivator | Q15788 | HEK293 GAL4-SRC1 luciferase reporter, luminescence | inhibition, % at 3.6 µM | 360,000 tested, 0.12% active | AID 588354;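 active means inhibition above the campaign mean plus 3 SD, with each screening campaign given its own cutoff, cut at about 60% in these data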;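 further: 0% = DMSO treated cells and 100% = gossypol at 36 µM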
COUP-TFII inh: NR2F2 (human) inhibition, primary screen | HEK293T NGFI-A luciferase reporter, luminescence | inhibition, % at 8.6 µM | AID 686940 | 370,000 tested, 0.7% active | P24468;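 active means inhibition above a per-plate cutoff, mean inhibition of test wells between control levels plus 3 SD, cut at about 38% in these data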;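 further: cells cotransfected with COUP-TFII expression vector driving the NGFI-A reporter; 0% = median of COUP-TF2 test wells and 100% = reporter-only cells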
NCOA2 inhibitor: inhibits human steroid receptor coactivator 2; Q15596; AID 651957; HEK293 GAL4-SRC2 luciferase reporter, luminescence; inhibition, % at 9 µM; 370,000 tested, 0.17% active;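 active means inhibition above the mean inhibition of all tested compounds plus 3 SD, set per campaign, cut at about 52% in these data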;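 further: 0% = DMSO treated cells and 100% = cells given Gossypol at 36 µM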
LRH-1 inv ag: suppresses constitutive activity of human LRH-1. O00482. HEK293T StAR-luciferase reporter, LRH-1 transfected, 24 h. inhibition, % at 3.6 µM. 360,000 tested, 0.13% active;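 active means inhibition above the mean inhibition of all tested compounds plus 3 SD, cut at about 73% in these data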;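 further: 0% = DMSO wells and 100% = reporter-only cells lacking LRH-1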
Gal4-VP16 ctr: counter-screen for COUP-TFII antagonists: inhibitors of VP16; shares compounds with COUP-TFII inh; HEK293 Gal4-VP16 luciferase reporter, luminescence; inhibition, % at 8.5 µM; 2,500 tested, 25% active; AID 687007; in the data active means inhibition above about 13%
NR2F2 inh conf: COUP-TFII (NR2F2) inhibition, confirmation assay | HEK293 NGFI-A luciferase reporter, luminescence | shares compounds with COUP-TFII inh | inhibition, % at 8.5 µM | 2,500 tested, 45% active;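 active means mean inhibition over three repeats above a set limit taken from the earlier primary screen, cut at about 38% in these data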;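 further: 100% = cells given the luciferase reporter alone without the COUP-TF2 vector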
An asterisk follows results filed as active; x = not tested or not shown. Sampled rows, rich in hits. Any-hit rate of the full collection: about 1.2%.

SMILES | Efflux pump mplx | NCOA3 inh | SRC1 inh | COUP-TFII inh | NCOA2 inhibitor | LRH-1 inv ag | Gal4-VP16 ctr | NR2F2 inh conf
COc1cccc(N2CCN(c3ncnc4c3[nH]c3ccc(F)cc34)CC2C)c1 (centres undefined) | 0 | 87* | 85* | 91* | 81* | 89* | 92* | 108*
CC(Nc1ncnc2ccccc12)c1ccccc1 (centres undefined) | 0 | 20 | 10 | 71* | 13 | 45 | 4 | 61*
Cc1ccc(C)c(-c2nc3cc(N)ccc3o2)c1 | 0 | -8 | -14 | 42* | 55* | -17 | 1 | -18
CC1(NCc2ccc(Cl)cc2)COP(=O)(NCc2ccccc2)OC1 (centres undefined) | x | -3 | 0 | -2 | 5 | -20 | x | x
Cc1ccc(S(=O)(=O)c2ccc(Cl)cc2)cc1S(N)(=O)=O | 0 | 14 | 9 | -2 | -7 | 8 | x | x
Nc1c(Cl)ncnc1NCCc1ccc(O)cc1 | 0 | 14 | 27 | 47* | 22 | 21 | 6 | 32
NC(=O)c1ncn([C@@H]2O[C@H](CNCc3cccc4c3sc3ccccc34)[C@@H](O)[C@H]2O)n1 | x | -6 | 2 | 7 | 3 | -4 | x | x
CCc1noc(C)c1C(=O)N1CCN(CC(=O)OC)CC1 | x | x | x | -14 | -11 | x | x | x
COc1ccc(/C=C/C(=O)C(C(N)=O)=C2SCCS2)cc1 | -2 | -22 | -31 | -12 | -11 | -20 | x | x
OC(c1ccc(F)cc1)c1nc(-c2ccncc2)cs1 (centres undefined) | x | 23 | 16 | 42* | -13 | 17 | -1 | 23
CSc1ccc(CN2CCN(Cc3ccc([N+](=O)[O-])cc3)CC2)cc1 | 0 | 21 | 25 | 51* | 21 | 38 | 3 | 46*
CCc1ccn2cc(-c3cc(-c4ccccc4)no3)nc2c1 | 0 | 52 | 44 | 88* | 74* | 33 | 18* | 67*
O=C(NCc1cccnc1)/C(=C/c1ccc(-c2ccc(Cl)cc2)o1)S(=O)(=O)c1ccccc1 | 0 | 68* | 52 | 49* | 66* | 56 | 45* | 44*
COc1ccccc1OCC(=O)/C=C1/N(C)c2ccccc2C1(C)C | 0 | 12 | 18 | 18 | 14 | 15 | x | x
COCC(C)n1c(C)cc(C(=O)CSc2nnnn2C2CCCC2)c1C (centres undefined) | 0 | 7 | -2 | 41* | 9 | -3 | -82 | 23
O=C(O)c1ccc(CSc2nc3ccc(N4C(=O)C5C6C=CC(C6)C5C4=O)cc3s2)cc1 (centres undefined) | 0 | -11 | 4 | -1 | -1 | 12 | x | x
Cc1ccc(/C=C2\SC(=S)N(CCC(=O)NNC(=O)c3ccccc3O)C2=O)cc1 | 0 | 6 | -2 | 9 | -11 | 11 | x | x
O=C(COc1ccc2ccccc2c1)Nc1ccncc1 | 0 | 3 | -20 | 47* | -25 | 9 | -24 | 8
N#CC(C#N)=C(Nc1ccc(F)cc1)SCc1cccc(Br)c1 | 0 | 52 | 50 | 52* | 21 | 60 | 4 | 38*
Cc1c(C(=O)N2CCC(C)CC2)oc2ccc3c(c12)C(O)CC1(CCCCC1)O3 (centres undefined) | 0 | -14 | -55 | 38* | 11 | 3 | -4 | 5
COc1ccc(S(=O)(=O)N2CCOCC2)cc1NC(=O)CCNC(=O)c1ccc(Cl)cc1 | x | -11 | -5 | 4 | 12 | -9 | x | x
Cc1cc(OCC(=O)Nc2ccncc2)ccc1Cl | 0 | 10 | 0 | 20 | 13 | 18 | x | x
COc1ccc2[nH]c3c(N4CC(C)OC(C)C4)ncnc3c2c1 (centres undefined) | 0 | x | x | -14 | 12 | x | x | x
O=C(NCc1cccnc1)/C(=C\c1ccc(-c2ccc(Br)cc2)o1)S(=O)(=O)c1ccccc1 | 0 | 84* | 49 | 56* | 52 | 61 | 44* | 48*
Cc1c(N)cccc1Cl | x | 16 | -7 | -2 | -18 | -13 | x | x
SMILES | Efflux pump mplx | NCOA3 inh | SRC1 inh | COUP-TFII inh | NCOA2 inhibitor | LRH-1 inv ag | Gal4-VP16 ctr | NR2F2 inh conf
CCCCCCCOC(=O)C[N+](C)(C)CCOC1CC2CCC1(C)C2(C)C (centres undefined) | x | 39 | 23 | 19 | 3 | 29 | x | x
Cc1ccc(NC(=O)COc2cccc3ccccc23)c(O)c1 | 0 | 2 | -10 | -12 | 6 | -8 | x | x
Cc1ccc(C(C)C)c(OCc2ccc(C(=O)N/N=C/c3ccc(O)c(O)c3)cc2)c1 | 0 | 9 | -14 | 44* | 52 | -27 | 19* | 6
Cc1ccc(S(=O)(=O)N2CCN(C(=O)Cn3nc(C)c([N+](=O)[O-])c3C)CC2)cc1 | 0 | 12 | -17 | 2 | 2 | -8 | x | x
O=C(O)c1ccc(S(=O)(=O)NCc2cccnc2)cc1 | 0 | -1 | -7 | -11 | 4 | -14 | x | x
CN(CCCC(=O)Nc1ccncc1)S(=O)(=O)c1ccc(Cl)cc1 | 0 | 9 | 13 | 52* | 8 | 1 | 4 | 30
Cn1nc(C(C)(C)C)cc1C(=O)NCc1ccc2c(c1)OCO2 | 0 | 15 | 7 | 60* | 15 | 42 | -7 | 50*
Cc1cc(C)c(S(=O)(=O)NCCn2ccc3ccccc32)c(C)c1 | 0 | -13 | -7 | -13 | 3 | 3 | x | x
O=C(Cc1ccccc1)Nc1ccc(C(=O)NCC2COc3ccccc3O2)cc1 (centres undefined) | 0 | -19 | 8 | -6 | -8 | 34 | x | x
CCCC(=O)Nc1ccc(C(=O)COC(=O)C2=COCCO2)cc1 | x | 1 | -13 | -23 | -44 | -19 | x | x
Cc1cc(=O)oc2cc(OC(C)C(=O)NCc3ccccn3)ccc12 (centres undefined) | 0 | -6 | 5 | 2 | 0 | -7 | x | x
C=CCN1C(=O)S/C(=C/c2ccc(Sc3nc4ccccc4[nH]3)o2)C1=O | 0 | 17 | 3 | 46* | 10 | 14 | -12 | 11
Cc1ccc(OCC(=O)c2cc(C)n(Cc3cccs3)c2C)c([N+](=O)[O-])n1 | 0 | 37 | 30 | 61* | 66* | 14 | -6 | 15
COc1ccc(NC(=O)COc2ccccc2C(N)=O)cc1S(=O)(=O)N1CCCCC1 | x | 18 | -9 | 3 | -14 | 10 | x | x
CCOC(=O)CNc1nc(-c2ccncc2)nc2ccccc12 | 0 | -23 | -7 | -6 | -24 | 17 | x | x
CC(C)(C)C(=O)Nc1ccc(NC(=O)c2ccco2)nc1 | 0 | 78* | 79* | 84* | 82* | 75* | 78* | 95*
COc1ccc(-c2coc3c(C(=O)Nc4cccnc4)cccc23)c(C)c1 | x | -13 | -4 | 55* | -3 | -2 | -16 | 18
O=C(Nc1ccccc1)C1=C[C@H](C2CCCCC2)C[C@H](OCCCCO)O1 | 0 | 2 | -24 | 12 | -10 | -8 | x | x

Compound activity (PubChem BioAssay)
